The campaign covered roughly 5,500 compounds. About 2,000 (36%) were called active. Roughly 18% stayed inconclusive and do not appear here. Cut-off read from the data, not from the text of the source: active = normalized growth mostly below about 0.91 (no sharp cut-off); inconclusive = no clear call, values can overlap the other calls; inactive = mostly above about 0.92. The list shows a part of the results.
Test: chemical genetic growth profiling, strain panel (AID 1159580);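 note: tested at 20 µM; growth read once vehicle control cultures reached saturation at 30 °C; 1 = growth at the plate median or of vehicle wells; lower values mean less growth of the strain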
Conditions: S. cerevisiae deletion strains, growth OD

Measured: normalized growth

CO[C@H]1/C=C/O[C@@]2(C)Oc3c(C)c(O)c4c(O)c(c5c(nc6cc(C)ccn65)c4c3C2=O)NC(=O)/C(C)=C\C=C\[C@H](C)[C@H](O)[C@@H](C)C(O)[C@@H](C)[C@H](OC(C)=O)[C@@H]1C (stereo not given in full)
inactive: locus YAL021C, strain ccr4, active compounds read low 1.04 | locus YAL026C, strain drs2, active compounds read low 1.04 | locus YAL030W, strain snc1, active compounds read low 1.04 | locus YBL061C, strain skt5, active compounds read low 1.04 | locus YBR009C, strain hhf1, active compounds read low 1.01 | locus YBR023C, strain chs3, active compounds read low 1.05 | locus YBR171W, strain sec66, active compounds read low 1.06 | locus YBR231C, strain swc5, active compounds read low 1.05 | locus YBR279W, strain paf1, active compounds read low 1.03 | locus YCL011C, strain gbp2, active compounds read low 1.05 | locus YCL016C, strain dcc1, active compounds read low 1.03 | locus YCL061C, strain MRC1, active compounds read low 1.04 | locus YCL069W, strain vba3, active compounds read low 1.05 | locus YCR088W, strain abp1, active compounds read low 1.04 | locus YDL005C, strain med2, active compounds read low 1.06 | locus YDL040C, strain nat1, active compounds read low 1.03 | locus YDR001C, strain nth1, active compounds read low 1.04 | locus YDR069C, strain doa4, active compounds read low 1.04 | locus YDR137W, strain rgp1, active compounds read low 0.988 | locus YDR159W, strain sac3, active compounds read low 1.05 | locus YDR195W, strain ref2 1.05 | locus YDR297W, strain sur2, active compounds read low 1.04 | locus YDR334W, strain swr1, active compounds read low 1.03 | locus YDR335W, strain msn5, active compounds read low 1.04 | locus YDR392W, strain spt3, active compounds read low 0.961 | locus YEL003W, strain gim4, active compounds read low 1.04 | locus YEL037C, strain rad23, active compounds read low 1.04 | locus YEL061C, strain CIN8 (second series), active compounds read low 1.04 | locus YER015W, strain faa2, active compounds read low 1.04 | locus YER016W, strain bim1, active compounds read low 1.03 | locus YER111C, strain swi4, active compounds read low 1.05 | locus YER155C, strain BEM2 (second series), active compounds read low 1.02 | locus YFR010W, strain ubp6, active compounds read low 1.04 | locus YGL167C, strain pmr1, active compounds read low 1.04 | locus YGL173C, strain kem1, active compounds read low 1.04 | locus YGL227W, strain vid30, active compounds read low 1.05 | locus YGL240W, strain doc1, active compounds read low 1.03 | locus YGL253W, strain hxk2, active compounds read low 1.06 | locus YHR013C, strain ard1, active compounds read low 1.08 | locus YHR027C, strain rpn1, active compounds read low 1.04 | locus YHR030C, strain SLT2, active compounds read low 1.03 | locus YHR079C, strain IRE1, active compounds read low 1.03 | locus YHR142W, strain chs7, active compounds read low 1.07 | locus YJL092W, strain hpr5, active compounds read low 1.04 | locus YJL095W, strain BCK1 (second series), active compounds read low 1.03 | locus YJL095W, strain BCK1, active compounds read low 0.988 | locus YJL115W, strain asf1, active compounds read low 1.04 | locus YJL129C, strain trk1, active compounds read low 1.06 | locus YJL154C, strain vps35, active compounds read low 1.04 | locus YJL164C, strain tpk1, active compounds read low 1.04 | locus YJL166W, strain qcr8, active compounds read low 1.05 | locus YJL187C, strain SWE1, active compounds read low 1.06 | locus YJR066W, strain TOR1, active compounds read low 0.982 | locus YKL160W, strain elf1, active compounds read low 1.05 | locus YKR026C, strain gcn3, active compounds read low 1.05 | locus YKR091W, strain srl3, active compounds read low 1.04 | locus YLL001W, strain dnm1, active compounds read low 1.08 | locus YLL026W, active compounds read low 1.04 | locus YLL041C, strain sdh2, active compounds read low 1.04 | locus YLR027C, strain aat2, active compounds read low 1.03 | locus YLR113W, strain HOG1, active compounds read low 1.01 | locus YLR221C, strain rsa3, active compounds read low 1.06 | locus YLR258W, strain gsy2, active compounds read low 1.04 | locus YLR262C, strain YPT6 (second series), active compounds read low 1.09 | locus YLR320W, strain mms22, active compounds read low 1.04 | locus YLR342W, strain FKS1, active compounds read low 1.04 | locus YLR357W, strain rsc2, active compounds read low 1.07 | locus YLR370C, strain arc18, active compounds read low 1.04 | locus YLR384C, strain iki3, active compounds read low 1.04 | locus YML120C, strain ndi1, active compounds read low 1.02 | locus YMR058W, strain fet3, active compounds read low 1.03 | locus YMR125W, strain sto1, active compounds read low 1.05 | locus YMR129W, active compounds read low 1.03 | locus YMR205C, strain PFK2, active compounds read low 1.05 | locus YMR231W, strain pep5, active compounds read low 1.04 | locus YNL071W, strain lat1, active compounds read low 1.05 | locus YNL183C, strain NPR1, active compounds read low 0.988 | locus YNL209W, strain ssb2, active compounds read low 1.03 | locus YNL248C, strain rpa49, active compounds read low 1.06 | locus YNL322C, strain KRE1 (second series), active compounds read low 1.05 | locus YNR049C, strain mso1, active compounds read low 1.03 | locus YOR001W, strain rrp6, active compounds read low 1.01 | locus YOR070C, strain gyp1, active compounds read low 1.04 | locus YOR080W, strain dia2, active compounds read low 1.04 | locus YOR083W, strain WHI5, active compounds read low 1.04 | locus YOR106W, strain vam3, active compounds read low 1.1 | locus YOR231W, strain MKK1, active compounds read low 0.989 | locus YOR265W, strain rbl2, active compounds read low 1.03 | locus YOR270C, strain vph1, active compounds read low 1.1 | locus YOR290C, strain snf2, active compounds read low 1.04 | locus YPL051W, strain arl3, active compounds read low 1.02 | locus YPL078C, strain atp4, active compounds read low 1.05 | locus YPL106C, strain sse1, active compounds read low 1.03 | locus YPL240C, strain hsp82, active compounds read low 1.04 | locus YPL256C, strain CLN2, active compounds read low 1.06

— PubChem BioAssay AID1159580 (chemical genetic matrix, 2015)
